Rows were chosen to be rich in hits. Some 1.4% of all compounds tested hit in one or more screens of this group.
Akt phos inh: HTS Assay for Inhibitors of Akt Phophorylation: Primary Screen. Neuro2A IGF-stimulated pAkt S473 HTRF, 20 min; stronger effect = lower value. activity change, % for hits at 50 µM. 0.32% of 360,000 active. AID 651550, 2012; in the data active means activity change below about -80%; inconclusive means mostly about -51% to -80%; further: on the % scale 0 is the no-effect control and ±100 the full control effect
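Neuro2A cells in DMEM with 0.5% FBS, overnight at 37 deg C, given compound at single 50 µM final, then IGF (6 nM final) for 20 min at 37 deg C. Lysed; phospho-Akt Ser473 by HTRF after 24 h, 665/615 ratio.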
N370S GC mod: qHTS Assay for Inhibitors and Activators of N370S glucocerebrosidase as a Potential Chaperone Treatment of Gaucher Disease; Lysosomal acid glucosylceramidase (Homo sapiens), P04062; Potency, µM (series often up to 59.4 µM), without a hit: at the highest dose activity change, negative = inhibition, usual class: inhibitors; 0.092% of 330,000 active; N370S GC spleen homogenate, 4MU-glucoside fluorescence;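 further: potency means the concentration at half of the fitted maximal effect; 0% = full enzyme activity and -100% = no enzyme basal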
AT treatment: qHTS Assay for Identifying a Potential Treatment of Ataxia-Telangiectasia | F2112 A-T fibroblasts, KAP-1 phosphorylation AlphaLISA; neocarzinostatin DNA damage 30 min before lysis | Potency, µM (top dose mostly 57.5 µM), for the others: top-dose activation, usual class: activators | 0.19% of 320,000 active | AID 485349, 2010; further: potency means the concentration at half of the fitted maximal effect; % of control where 0% means no effect; nearly all actives have a fitted effect of over 45% in size
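hTERT-immortalized A-T patient fibroblasts (F2112), 500 cells/well in OPTI-MEM, 1% FBS, got compounds for 60 min, then NCS for 30 min at 37C. Lysates were then assayed for phospho-KAP-1 by AlphaLISA (anti-pKAP1 donor, anti-KAP1 acceptor beads), 6 hr at 25C.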
TrxR1 substrate: qHTS Assay for Substrates of Mammalian Selenoprotein Thioredoxin Reductase 1 (TrxR1): qHTS; Thioredoxin reductase 1, cytoplasmic (Rattus norvegicus), O89049; purified TrxR1 substrate turnover, NADPH consumption readout; Potency, µM (highest dose often 114 µM), without a hit: at the top dose activity change, negative = substrate turnover; 0.01% of 390,000 active; AID 588456, 2011; further: potency means the concentration at half of the fitted maximal effect; on the % scale 0 is the no-effect control and ±100 the full control effect; nearly all actives have a fitted effect of over 50% in size
Target sequence (O89049 whole entry, looked up): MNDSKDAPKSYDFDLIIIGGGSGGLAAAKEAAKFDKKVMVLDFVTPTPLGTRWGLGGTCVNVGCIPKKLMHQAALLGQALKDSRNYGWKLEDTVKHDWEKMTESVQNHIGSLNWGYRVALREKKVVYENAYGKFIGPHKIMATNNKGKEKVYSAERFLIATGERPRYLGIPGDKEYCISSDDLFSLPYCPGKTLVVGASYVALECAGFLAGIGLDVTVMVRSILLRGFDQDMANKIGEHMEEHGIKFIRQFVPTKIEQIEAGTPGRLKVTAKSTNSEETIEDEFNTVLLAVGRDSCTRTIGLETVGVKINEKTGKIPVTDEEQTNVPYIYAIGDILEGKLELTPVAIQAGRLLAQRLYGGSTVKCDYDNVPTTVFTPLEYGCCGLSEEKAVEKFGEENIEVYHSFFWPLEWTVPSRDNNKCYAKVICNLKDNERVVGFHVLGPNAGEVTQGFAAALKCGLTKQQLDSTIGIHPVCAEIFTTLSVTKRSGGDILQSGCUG
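Rat TrxR1, dispensed at 90 nM, was prereduced with 400 uM NADPH (final) for 5 min at ~22 deg C, then incubated with compound 15 min before 400 uM selenite. A first-read NADPH fluorescence drop versus no-compound background flagged substrates.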
rTrxR1 inhibitor: qHTS Assay for Inhibitors of Mammalian Selenoprotein Thioredoxin Reductase 1 (TrxR1): qHTS | Thioredoxin reductase 1, cytoplasmic (Rattus norvegicus), O89049 | recombinant rTrxR1, NADPH fluorescence consumption, selenite substrate | AID 588453, 2011 | Potency, µM (series often up to 114 µM), for the others: top-dose activity change, negative = inhibition, most hits filed as inhibitors | 1% of 390,000 active; further: potency means the concentration at half of the fitted maximal effect; on the % scale 0 is the no-effect control and ±100 the full control effect; nearly all actives have a fitted effect of over 65% in size
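Rat TrxR1 (90 nM in the dispensed reagent) was pre-reduced with 400 uM NADPH for 5 min at room temperature, then incubated with compound for 15 min. After 400 uM selenite was added, NADPH fluorescence (Ex 340/Em 450 nm) was followed for 8 min.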
Pin1 inhibitor: qHTS Assay to Find Inhibitors of Pin1; Pin1 FP peptide displacement, HiFluor488, 10 min; Potency, µM (top dose mostly 115 µM), for inactives: at the top dose activity, negative = inhibition, usual class: inhibitors; 0.009% of 390,000 active; AID 504891, 2011; active means well fitted inhibition curve with a large enough effect in the polarisation, with a control signal flat, not every such curve was filed as active; inconclusive means small, poorly fitted or top-dose-only effect, or effect the other way, or a change in a side signal; inactive means no such curve, though single readings can be large or run the other way; the % refers to the polarisation; further: potency means the concentration at half of the fitted maximal effect; on the % scale 0 is the no-effect control and ±100 the full control effect
Active calls of the source: *; [ ] = another dose, or the depositor's remark. Unless noted, the call rests on the fitted dose curve; in most records, active means well fitted curve in the direction sought with a large enough effect; inconclusive means small, poorly fitted or top-dose-only effect, or another doubt; inactive means no such curve, though single readings can be large; an effect the other way counts as inactive or inconclusive.

Screening O=c1c(C(c2ccc(O)cc2)c2c(O)nc3n(c2=O)CCS3)c(O)nc2n1CCS2 returned Akt phos inh inactive, N370S GC mod 1%, AT treatment -3%, TrxR1 substrate -7%, rTrxR1 inhibitor 3.2µM* and Pin1 inhibitor 0%.
For CC1(C)C(=O)NC2=C1C(=O)C(=O)c1ccccc12 the results were N370S GC mod -9%.
COc1ccccc1-c1nc(NCc2cccnc2)c2ccccc2n1 was read as N370S GC mod -8%.
For O=C(C/C=N/OCc1ccccc1F)c1cnc(-c2ccc(Cl)cc2)s1 the results were Akt phos inh inactive, N370S GC mod -2%, AT treatment 4%, TrxR1 substrate 2%[57.1 µM], rTrxR1 inhibitor 11%[57.1 µM] and Pin1 inhibitor 25%.
Screening CC(C)(C)n1ncc2c(=O)n(Cc3ccccc3CS(=O)(=O)c3ccccc3)cnc21 returned TrxR1 substrate -7% and rTrxR1 inhibitor 7%.
`O=C(/C=C/c1ccco1)NC(=S)Nc1cccc([N+](=O)[O-])c1` gave Akt phos inh inactive, N370S GC mod 26%, TrxR1 substrate -2%[57.1 µM], rTrxR1 inhibitor 20µM* and Pin1 inhibitor inconclusive.
`c1ccc(-c2nc(NC3CCCC3)c3ccccc3n2)cc1` gave Akt phos inh inactive, N370S GC mod 16µM*, AT treatment -6%, TrxR1 substrate -6%, rTrxR1 inhibitor -11% and Pin1 inhibitor -1%.
Screening CC(C)C(=O)Nc1nnc(NC(=S)Nc2ccccc2)s1 returned Akt phos inh inactive, N370S GC mod -3%, AT treatment 12%, TrxR1 substrate 2%[57.1 µM], rTrxR1 inhibitor 10µM* and Pin1 inhibitor 0%.
For O=C(CCS(=O)(=O)c1ccccc1)N1CCN(c2cccc(C(F)(F)F)c2)CC1 the results were Akt phos inh inactive, N370S GC mod 6%, AT treatment 3%, TrxR1 substrate -2%, rTrxR1 inhibitor 79µM* and Pin1 inhibitor 7%.
`O=S(=O)(CS(=O)(=O)c1ccccc1)c1ccccc1` gave Akt phos inh inactive, TrxR1 substrate -10%, rTrxR1 inhibitor 11µM* and Pin1 inhibitor 0%.
`CCCc1[nH]nc2c1C(CCc1ccccc1)C(C#N)=C(N)O2` (stereo not given) gave Akt phos inh inactive, N370S GC mod 4%, AT treatment 2%, TrxR1 substrate 2%[57.1 µM], rTrxR1 inhibitor inconclusive and Pin1 inhibitor -4%.
For Cc1cc2c(=Cc3ccc(N(C)C)cc3)c3ccccc3n2[n+]1C the results were Akt phos inh inactive, TrxR1 substrate -20%, rTrxR1 inhibitor -36% and Pin1 inhibitor inconclusive.
`Cc1cccc2[nH]cc(/C=C3/C=Nc4ccccc43)c12` gave TrxR1 substrate -1% and rTrxR1 inhibitor -2%.
Screening O=C(C[n+]1c(Cl)cc(Cl)c2ccccc21)c1ccccc1 returned TrxR1 substrate 5% and rTrxR1 inhibitor 71µM*.
Screening O=C(/C=C/c1ccco1)N(Cc1cccc(Cl)c1)C1CCS(=O)(=O)C1 (stereo not given) returned Akt phos inh inactive, N370S GC mod -19%, AT treatment 8%, TrxR1 substrate 7%[57.1 µM], rTrxR1 inhibitor 8.9µM* and Pin1 inhibitor -4%.

Source: PubChem BioAssay (National Center for Advancing Translational Sciences (NCATS))
